# In PubChem BioAssay:
# The source made the active and inactive calls. Rule as the data show it, unless noted: active = inhibition above about 80%; inactive = the rest.
# Legend:
# [1] = growth inhibition, single agent or in combination, cell-based, chromothripsis tumors, cisplatin or BGB combos (AID 1671449); settings: LFS_MB_P medulloblastoma cells;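 also: cells exposed for 96 hours; 0% = vehicle DMSO and 100% = killing by high DMSO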
# [2] = growth inhibition, single agent and combos, cell-based, chromothripsis tumors, cisplatin or BGB combos (AID 1671450); settings: HDN33 neuroblastoma cells, stronger effect = higher value;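 also: cells exposed to compound for four days; 0% = vehicle DMSO and 100% = cell killing by high DMSO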
# [3] = growth inhibition, single agents and combos, ICB984, cell-based, cisplatin or BGB combos, synergistic combos for chromothripsis tumors (AID 1671451; call rule not given here;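 also: cells exposed for 96 hours before readout; 0% = vehicle DMSO and 100% = killing by high DMSO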); settings: ICB984 medulloblastoma cells, drug combinations, stronger effect = higher value
# [4] = growth inhibition, single agents and combos, LFS_MB_1R, cell-based, cisplatin or BGB combos, synergistic combos for chromothripsis tumors (AID 1671452); settings: LFS_MB_1R medulloblastoma cells, stronger effect = higher value;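 also: cells exposed for 96 hours before readout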
# [5] = growth inhibition, single agents and combos, HTB85, cell-based, BGB or cisplatin IC20 combos, synergistic combos for chromothripsis tumors (AID 1671453); settings: HTB85 osteosarcoma cells, drug combinations, stronger effect = higher value;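 also: cells exposed for 96 hours before readout; 0% = vehicle DMSO and 100% = high DMSO killing control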
# [6] = growth inhibition, single agents and combos, CRL2098, cell-based, BGB or cisplatin IC20 combos, synergistic combos for chromothripsis tumors (AID 1671454); settings: CRL2098 osteosarcoma cells, drug combinations, stronger effect = higher value;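 also: cells exposed for 96 h before readout; 0% = vehicle DMSO and 100% = killing by high DMSO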
# [7] = growth inhibition, single agents and combos, HD-MB03, cell-based, BGB or cisplatin IC20 combos, synergistic combos for chromothripsis tumors (AID 1671455; in the data active = inhibition above about 83%;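 also: 0% = vehicle DMSO and 100% = high DMSO as cytotoxic control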); settings: HD-MB03 medulloblastoma cells, stronger effect = higher value
# [8] = growth inhibition, single agents and combos, UWB1.289, cell-based, BGB or cisplatin combos, synergistic combos for chromothripsis tumors (AID 1671456); settings: UWB1.289 ovarian carcinoma cells, stronger effect = higher value;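 also: cells exposed to compound for four days; 0% = vehicle DMSO and 100% = killing by high DMSO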
# [9] = growth inhibition, single agents and combos, LFS_MB_2R, cell-based, cisplatin combos, synergistic combos for chromothripsis tumors (AID 1671457); settings: LFS_MB_2R medulloblastoma cells, stronger effect = higher value;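 also: cells exposed to compound for four days before readout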
# [10] = growth inhibition, MDA-MB-436, cell-based, BGB or cisplatin combos, synergistic combos for chromothripsis tumors (AID 1671458; call rule not given here;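 also: cells exposed for 96 hours; 0% = vehicle DMSO and 100% = killing by high DMSO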); settings: MDA-MB-436 breast carcinoma growth inhibition, drug combinations, stronger effect = higher value
# [11] = UWB1.289_BRCA1 ovarian cancer growth, cell-based, BGB or cisplatin combinations (AID 1671459); settings: UWB1.289 BRCA1 ovarian carcinoma, drug combinations, stronger effect = higher value
# [12] = drug combination toxicity in non-malignant astrocytes – cell-based, BGB or cisplatin IC20 combos, cytotoxicity control for chromothriptic childhood tumor combination screen (AID 1671460); settings: Human astrocytes, viability inhibition, drug combinations, at 0.5 µM, stronger effect = higher value;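 also: cells exposed to compounds for 96 hours before viability readout; 0% = vehicle and 100% = killing control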
# [13] = BT084 cell growth, single and combined drugs, ICGC_MB145, cisplatin and BGB IC40 combos (AID 1671461); settings: BT084 medulloblastoma cells, drug combinations, stronger effect = higher value;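 also: cells exposed to drugs for 96 hours; 0% = vehicle DMSO and 100% = high DMSO full killing control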
# [14] = RCMB18 cell growth, single agent and combined, cisplatin and BGB IC40 combos (AID 1671462); settings: RCMB18 medulloblastoma cells, stronger effect = higher value;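 also: cells exposed to compound for four days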
# [15] = CRL1545 cell growth, single agent and combined, cisplatin and BGB IC20 combos (AID 1671464); settings: CRL1545 osteosarcoma cells, stronger effect = higher value;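 also: cells exposed to compound for 96 hours before readout; 0% = vehicle DMSO and 100% = high DMSO killing control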
# [16] = at 0.5 µM, stronger effect = higher value
# [17] = measured here: combination with BGB IC20, at 0.005 µM
# [18] = measured here: combination with BGB IC40, at 0.005 µM
# [19] = measured here: combination with BGB IC40, at 0.05 µM
# [20] = measured here: combination with cisplatin, at 0.5 µM, stronger effect = higher value
# [21] = measured here: combination with cisplatin, at 5 µM, stronger effect = higher value
# [22] = measured here: with BGB IC20 combination, at 0.5 µM
# [23] = measured here: with cisplatin IC20 combination, at 0.5 µM
# [24] = measured here: 5 uM single agent, at 5 µM
# [25] = measured here: combination with cisplatin, at 0.5 µM
# [26] = measured here: combination with cisplatin, at 5 µM
# [27] = measured here: with BGB IC20, at 0.5 µM
# [28] = measured here: with BGB IC20, at 5 µM
# [29] = measured here: with cisplatin IC20, at 0.5 µM
# [30] = measured here: with cisplatin IC20, at 5 µM
# [31] = measured here: combination with BGB at IC20, at 0.5 µM
# [32] = measured here: combination with cisplatin at IC20, at 0.5 µM
# [33] = measured here: combo with BGB at IC20, at 0.5 µM
# [34] = measured here: combo with cisplatin at IC20, at 0.5 µM
# [35] = measured here: inhibition with BGB combination, at 0.05 µM
# [36] = measured here: inhibition with cisplatin combination, at 0.05 µM
# [37] = measured here: BGB combination, at 0.5 µM
# [38] = measured here: BGB combination, at 5 µM
# [39] = measured here: cisplatin combination, at 0.5 µM
# [40] = measured here: cisplatin combination, at 5 µM
# [41] = BGB combination, concentration series, at 5 µM
# [42] = cisplatin combination, concentration series, at 5 µM
# [43] = measured here: combo with BGB IC20
# [44] = measured here: combo with cisplatin IC20
# [45] = cisplatin combination, at 0.5 µM
# [46] = measured here: BGB IC40 combination 0.05 uM, at 0.05 µM
# [47] = measured here: BGB IC40 combination, at 0.05 µM
structure (smiles),measurement,setting,value
Cc1cn(C2CC(O)C(COP(=O)(O)OP(=O)(O)OP(=O)(O)O)O2)c(=O)[nH]c1=O (stereo unspecified),inhibition,[1]; [16],-19.9% (inactive)
same,inhibition,[1]; [17],-8.93%
same,inhibition,[1]; [18],80.9%
same,inhibition,[1]; [19],0.344%
same,inhibition,[1]; [20],-42.6%
same,inhibition,[1]; [21],-12.4%
same,inhibition,"[2]; BGB combo, at 5 µM",-9.68%
same,inhibition,[2]; at 0.5 µM,4.14% (inactive)
same,inhibition,"[2]; cisplatin combo, at 5 µM",0.577%
same,inhibition,[2]; [22],-1.96%
same,inhibition,[2]; [23],7.93%
same,inhibition,"[2]; single agent, at 5 µM",1.73%
same,inhibition,"[3]; BGB IC20 combo, at 0.005 µM",10.7%
same,inhibition,"[3]; BGB IC40 combo, at 0.005 µM",17.3%
same,inhibition,"[3]; BGB IC40 combo, at 0.05 µM",24%
same,inhibition,[3]; at 0.5 µM,8.18% (inactive)
same,inhibition,"[3]; cisplatin combo, at 0.05 µM",20.3%
same,inhibition,"[3]; cisplatin combo, at 0.5 µM",3.65%
same,inhibition,"[3]; cisplatin combo, at 5 µM",-24.4%
same,inhibition,[3]; [24],4.13%
same,inhibition,[4]; at 0.5 µM,6.88% (inactive)
same,inhibition,[4]; [19],-1.92%
same,inhibition,[4]; [25],9.07%
same,inhibition,[4]; [26],4.13%
same,inhibition,[5]; at 0.5 µM,7.15% (inactive)
same,inhibition,[5]; [27],27.1%
same,inhibition,[5]; [28],13.2%
same,inhibition,[5]; [29],-5.05%
same,inhibition,[5]; [30],1.73%
same,inhibition,"[5]; single agent, at 5 µM",10.9%
same,inhibition,[6]; at 0.5 µM,6.85% (inactive)
same,inhibition,[6]; [31],-16.6%
same,inhibition,[6]; [32],29.2%
same,inhibition,[7]; at 0.5 µM,10.7% (inactive)
same,inhibition,[7]; [33],9.76%
same,inhibition,[7]; [34],8%
same,inhibition,[8]; at 0.5 µM,7.19% (inactive)
same,inhibition,[8]; [35],12.5%
same,inhibition,[8]; [36],-3.67%
same,inhibition,[9]; at 0.5 µM,0.97% (inactive)
same,inhibition,[9]; [25],8.52%
same,inhibition,[9]; [26],26.6%
same,inhibition,[10]; at 0.5 µM,2% (inactive)
same,inhibition,[10]; [37],-1.94%
same,inhibition,[10]; [38],2.66%
same,inhibition,[10]; [39],-0.048%
same,inhibition,[10]; [40],5.35%
same,inhibition,[11]; [41],5.28%
same,inhibition,[11]; at 0.5 µM,7.57% (inactive)
same,inhibition,[11]; [42],6.92%
same,inhibition,[12],2.58% (inactive)
same,inhibition,[12]; [43],-0.198%
same,inhibition,[12]; [44],3.8%
same,inhibition,[13]; at 0.5 µM,6.5% (inactive)
same,inhibition,[13]; [45],4.31%
same,inhibition,"[13]; cisplatin combination, at 5 µM",-28.2%
same,inhibition,[13]; [46],23.2%
same,inhibition,"[13]; single agent, at 5 µM",18.9%
same,inhibition,[14]; at 0.5 µM,-1.71% (inactive)
same,inhibition,"[14]; cisplatin combo, at 5 µM",-2.93%
same,inhibition,[14]; [47],18.6%
same,inhibition,[14]; [25],-28.7%
same,inhibition,"[14]; single agent, at 5 µM",2.51%
same,inhibition,[15]; at 0.5 µM,12.4% (inactive)
same,inhibition,[15]; [22],17.1%
same,inhibition,[15]; [23],8.61%
same,inhibition,"[15]; single agent, at 0.05 µM",-33%
same,inhibition,"[15]; single agent, at 5 µM",-18%
C[n+]1ccc(-c2c3nc(c(-c4cc[n+](C)cc4)c4ccc([nH]4)c(-c4cc[n+](C)cc4)c4nc(c(-c5cc[n+](C)cc5)c5ccc2[nH]5)C=C4)C=C3)cc1,inhibition,[1]; [16],-16.4% (inactive)
same,inhibition,[1]; [17],4.93%
same,inhibition,[1]; [18],-7.27%
same,inhibition,[1]; [19],5.45%
same,inhibition,[1]; [20],-7.43%
same,inhibition,[1]; [21],6.44%
same,inhibition,"[2]; BGB combo, at 5 µM",-33%
same,inhibition,[2]; at 0.5 µM,-31.4% (inactive)
same,inhibition,"[2]; cisplatin combo, at 5 µM",-48.7%
same,inhibition,[2]; [22],-41%
same,inhibition,[2]; [23],-34.4%
same,inhibition,"[2]; single agent, at 5 µM",-48.2%
same,inhibition,"[3]; BGB IC20 combo, at 0.005 µM",-7.96%
same,inhibition,"[3]; BGB IC40 combo, at 0.005 µM",-38.9%
same,inhibition,"[3]; BGB IC40 combo, at 0.05 µM",-28.5%
same,inhibition,[3]; at 0.5 µM,-22.5% (inactive)
same,inhibition,"[3]; cisplatin combo, at 0.05 µM",-33.6%
same,inhibition,"[3]; cisplatin combo, at 0.5 µM",-35.2%
same,inhibition,"[3]; cisplatin combo, at 5 µM",-30.8%
same,inhibition,[3]; [24],-3.94%
same,inhibition,[4]; at 0.5 µM,-33.2% (inactive)
same,inhibition,[4]; [19],-38.7%
same,inhibition,[4]; [25],-36.8%
same,inhibition,[4]; [26],-24.6%
same,inhibition,[5]; at 0.5 µM,-31.3% (inactive)
same,inhibition,[5]; [27],-48.7%
same,inhibition,[5]; [28],-28.8%
same,inhibition,[5]; [29],-29.2%
same,inhibition,[5]; [30],1.2%
same,inhibition,"[5]; single agent, at 5 µM",-24.3%
same,inhibition,[6]; at 0.5 µM,-75.6% (inactive)
same,inhibition,[6]; [31],-55.7%
same,inhibition,[6]; [32],-59.6%
same,inhibition,[7]; at 0.5 µM,-18.1% (inactive)
same,inhibition,[7]; [33],-21.5%
same,inhibition,[7]; [34],-12.4%
same,inhibition,[8]; at 0.5 µM,-15% (inactive)
same,inhibition,[8]; [35],-39.4%
same,inhibition,[8]; [36],-10%
same,inhibition,[9]; at 0.5 µM,-18.1% (inactive)
same,inhibition,[9]; [25],-16.6%
same,inhibition,[9]; [26],-12.4%
same,inhibition,[10]; at 0.5 µM,-9.73% (inactive)
same,inhibition,[10]; [37],-10.7%
same,inhibition,[10]; [38],-18%
same,inhibition,[10]; [39],-7.22%
same,inhibition,[10]; [40],-11.9%
same,inhibition,[11]; [41],-36.3%
same,inhibition,[11]; at 0.5 µM,-17.4% (inactive)
same,inhibition,[11]; [42],-6.54%
same,inhibition,[12],-1.53% (inactive)
same,inhibition,[12]; [43],4.28%
same,inhibition,[12]; [44],3.89%
same,inhibition,[13]; at 0.5 µM,-2.03% (inactive)
same,inhibition,[13]; [45],-16.4%
same,inhibition,"[13]; cisplatin combination, at 5 µM",4.22%
same,inhibition,[13]; [46],-24.6%
same,inhibition,"[13]; single agent, at 5 µM",-14.3%
same,inhibition,[14]; at 0.5 µM,-13.6% (inactive)
same,inhibition,"[14]; cisplatin combo, at 5 µM",1.63%
same,inhibition,[14]; [47],-15.7%
same,inhibition,[14]; [25],-4.98%
same,inhibition,"[14]; single agent, at 5 µM",-32.1%
same,inhibition,[15]; at 0.5 µM,-40.2% (inactive)
same,inhibition,[15]; [22],-36.3%
same,inhibition,[15]; [23],-42.2%
same,inhibition,"[15]; single agent, at 0.05 µM",-36.8%
same,inhibition,"[15]; single agent, at 5 µM",45%
